ROMK primary: human ROMK K+ channel modulation, primary screen; P48048; B-score at 10 µM; hit rate 2% among 130,000; AID 1918; Tet-inducible ROMK, thallium flux fluorescence; actives lie on both sides;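 active = signal ratio slope over the read window, or its plate-corrected B-score, at least 3 SD from the plate mean, either direction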;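 note: B-score of the F/F0 ratio slope over 7 to 12 s after thallium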
Target sequence (P48048 whole entry, looked up): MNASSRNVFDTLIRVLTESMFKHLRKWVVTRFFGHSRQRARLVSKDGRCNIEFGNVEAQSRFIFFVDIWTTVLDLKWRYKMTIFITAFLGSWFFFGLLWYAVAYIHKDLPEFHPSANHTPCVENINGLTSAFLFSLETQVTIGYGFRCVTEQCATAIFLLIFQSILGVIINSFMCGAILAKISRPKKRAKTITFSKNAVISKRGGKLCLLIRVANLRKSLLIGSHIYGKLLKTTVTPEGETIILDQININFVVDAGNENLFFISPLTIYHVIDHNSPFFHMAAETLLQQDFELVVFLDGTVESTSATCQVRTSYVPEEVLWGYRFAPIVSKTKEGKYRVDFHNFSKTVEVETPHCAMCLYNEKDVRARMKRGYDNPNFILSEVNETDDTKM
Cl transport mod: KCC2 (human) Cl- transport modulation | Q9H2X9 | KCC2 cells, thallium flux FluoZin-2 fluorescence | B-score of Tl+ flux slope (higher = more flux/activation; lower = inhibition) at 10 µM | hit rate 2.2% among 190,000 | AID 1456;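 active = thallium flux slope and its plate-corrected score both differing from the plate sample mean at a set confidence after two filtering rounds, in either direction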;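 note: slope of fluorescence scaled to starting intensity during 10 to 20 s after thallium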
Lmaj promast: reduces viability of Leishmania major promastigotes; resazurin fluorescence viability; inhibition, % at 10 µM; hit rate 9% among 200,000; in the data active = inhibition above about 50%;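 note: promastigotes grown with compound for 44 hours at 28 °C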
Calpain2 inh: inhibitors of pig calpain II; purified calpain II, fluorogenic peptide substrate, 30 min; inhibition, % at 16 µM; hit rate 0.37% among 220,000; AID 1236;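 active = inhibition above about 50%, limit read from the data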
WT yeast gro inh: growth inhibition of WT yeast, mitochondrial fusion screen; AID 1362; hit rate 2.1% among 190,000; mitochondrial fusion phenotypic screen, WT strain; inhibition, % at 10 µM; in the data active = inhibition above about 58%; tested in S. cerevisiae
* = called active by the depositor. The list is not random: actives were taken first. Their share in the collection is about 12%.

For COC(=O)c1cc2c(ccn2-c2ccc(F)cc2)n1CC(=O)C(C)(C)C the results were ROMK primary -0.24, Cl transport mod 0.4, Lmaj promast -3, Calpain2 inh -27 and WT yeast gro inh 5.
Screening COc1ccc(C(C(O)C(=O)c2c[nH]c3ccccc23)N2CCN(c3ccc(OC)cc3)CC2)cc1 (stereo not given) returned ROMK primary -0.028, Lmaj promast 52*, Calpain2 inh -49 and WT yeast gro inh 16.
Cc1cc(N2CCN(C)CC2)nc2ccc(NC(=S)N3CCN(c4cccc(Cl)c4)CC3)cc12 was read as ROMK primary 0.88, Cl transport mod 0.45, Lmaj promast 50, Calpain2 inh -79 and WT yeast gro inh 12.
`Cc1ccc(-n2nc3c(c2NC(=O)/C=C\c2ccc4c(c2)OCO4)CSC3)c(C)c1` gave ROMK primary 0.1, Cl transport mod 0.072, Lmaj promast 99*, Calpain2 inh -122 and WT yeast gro inh 36.
For COc1ccc(C2NN=C(c3ccc(C)cc3)S2)cc1OC (stereo not given) the results were ROMK primary 0.024, Lmaj promast 15, Calpain2 inh -439 and WT yeast gro inh 6.
For COC(=O)/C(=C(/F)Sc1cc(C)c(O)c(C)c1)C(F)(F)F the results were ROMK primary 0.72, Lmaj promast -7, Calpain2 inh 3 and WT yeast gro inh 94*.
For O=C(CN1CCCCCC1)Nc1ccc(Br)cc1 the results were Lmaj promast 1, Calpain2 inh -15 and WT yeast gro inh -5.
Screening COc1ccc(NC(=O)c2ccc(COc3ccccc3OC)o2)cc1OC returned Cl transport mod -1.7, Lmaj promast -1, Calpain2 inh 2 and WT yeast gro inh -5.
For Cc1cccc(N2CCN(C(=O)c3ccc(Cl)c(S(=O)(=O)NCc4ccco4)c3)CC2)c1C the results were Cl transport mod -0.41, Lmaj promast 42, Calpain2 inh 3 and WT yeast gro inh 74*.
For COc1ccc(Br)cc1/C(C)=N/NC1=NCCN1 the results were ROMK primary -1.2, Cl transport mod -1.2, Lmaj promast 52*, Calpain2 inh -24 and WT yeast gro inh 9.
Screening Cc1ccc(SCc2ccc(C(=O)NCc3ccncc3)cc2)cc1 returned ROMK primary -0.25, Lmaj promast 4, Calpain2 inh -21 and WT yeast gro inh 22.
For c1ccc(Oc2ccc3ccccc3n2)cc1 the results were ROMK primary -1.1, Cl transport mod -0.035, Lmaj promast -2, Calpain2 inh -19 and WT yeast gro inh -10.
Screening CCn1c(Cc2ccccc2)nnc1SCc1cccc(C(=O)O)c1 returned ROMK primary 0.62, Lmaj promast 61*, Calpain2 inh -5 and WT yeast gro inh 3.
`CCc1ccc(-c2csc(NC(=O)C3CC(=O)N(c4ccc5c(c4)OCCO5)C3)n2)cc1` (stereo not given) gave Cl transport mod -2.5, Lmaj promast 98*, Calpain2 inh -81 and WT yeast gro inh 37.
For Cc1c(Nc2scc(-c3ccccc3)[n+]2-c2ccccc2)c(=O)n(-c2ccccc2)n1C the results were ROMK primary -1.4, Cl transport mod -0.18, Lmaj promast 17, Calpain2 inh 2 and WT yeast gro inh 35.
S=c1[nH]nc(-c2ccc3ccccc3n2)n1-c1ccccc1 was read as Cl transport mod 1.6, Lmaj promast 0, Calpain2 inh 8 and WT yeast gro inh -30.
Cc1ccc(/C=N/NC(=O)CNC(=O)c2cccs2)o1 was read as ROMK primary 0.6, Cl transport mod 0.00094, Lmaj promast 5, Calpain2 inh 9 and WT yeast gro inh -26.
For Cn1c(C(=O)N2CCC(C(=O)N3CCN(Cc4ccc5c(c4)OCO5)CC3)CC2)cc2sccc21 the results were Cl transport mod -0.026, Lmaj promast 8, Calpain2 inh -9 and WT yeast gro inh 4.
`CCN(CC)S(=O)(=O)c1ccc(OC)c(NC(=S)Nc2cccc(C)c2C)c1` gave ROMK primary 0.019, Cl transport mod 0.095, Lmaj promast 97*, Calpain2 inh -6 and WT yeast gro inh -13.
Screening O=C(c1cccc(Cl)c1)N1CCCC(c2ccc(Cl)cc2)=N1 returned Lmaj promast 8, Calpain2 inh 16 and WT yeast gro inh 78*.
For O=C(Nc1sc2c(c1C(=O)N1CCOCC1)CCCCC2)c1cccnc1 the results were ROMK primary -0.72, Cl transport mod -1.1, Lmaj promast 17, Calpain2 inh 7 and WT yeast gro inh 11.
Screening Cc1ccc(S(=O)(=O)N(C)c2ccc(C)c([N+](=O)[O-])c2)cc1 returned ROMK primary -0.55, Cl transport mod -0.11, Lmaj promast 1, Calpain2 inh 50* and WT yeast gro inh 3.
Screening OCCC1CN(Cc2nc(-c3ccccc3)cs2)CCN1CCc1ccccc1 (stereo not given) returned ROMK primary -3.2, Cl transport mod -3.5, Lmaj promast 87*, Calpain2 inh -3 and WT yeast gro inh 36.
For Cc1c(NC(=O)c2cc(-c3ccccc3O)on2)c(=O)n(-c2ccccc2)n1C the results were ROMK primary -0.69, Cl transport mod 0.46 and Calpain2 inh -6.
Screening Cc1cccc(-n2c(-c3cccc([N+](=O)[O-])c3)nc3nc4ccccc4nc32)c1 returned Cl transport mod -0.32, Lmaj promast -5, Calpain2 inh -60 and WT yeast gro inh 9.
Screening NS(=O)(=O)c1ccc(NC(=S)NCCc2ccccc2)cc1 returned ROMK primary -0.24, Cl transport mod -1.6, Lmaj promast 7, Calpain2 inh -13 and WT yeast gro inh -13.
Cc1ccc(C(c2nnnn2Cc2ccccc2)N2CCN(Cc3ccccc3)CC2)cc1 (stereo not given) was read as Cl transport mod -1.8, Lmaj promast 92*, Calpain2 inh 18 and WT yeast gro inh 13.
COC(=O)/C=C/COc1ccccc1[N+](=O)[O-] was read as ROMK primary -0.001, Lmaj promast -5, Calpain2 inh -25 and WT yeast gro inh -27.
For CCOC(=O)C1C(=O)C=C(c2ccc(Br)cc2)CC1c1ccco1 (stereo not given) the results were Cl transport mod -0.88, Lmaj promast 5, Calpain2 inh 21 and WT yeast gro inh 62*.
`CCOC(=O)C1=C(CNC(C)(C)CC(C)(C)C)NC(=O)NC1c1cccc([N+](=O)[O-])c1` (stereo not given) gave ROMK primary -2.3, Cl transport mod 0.029, Lmaj promast 31, Calpain2 inh 61* and WT yeast gro inh 9.
CCOc1cc(/C=C2/C(=O)ON=C2C)ccc1OCc1ccccc1F was read as Cl transport mod -1.7, Lmaj promast 58*, Calpain2 inh -15 and WT yeast gro inh 11.
`CCC(C(=O)O)N1C(=O)C2CCCCC2C1=O` (stereo not given) gave Calpain2 inh 15.
Screening Cc1ccccc1NC(=O)CSc1nnc(-c2ccco2)c(-c2ccco2)n1 returned Cl transport mod -0.58, Lmaj promast 93*, Calpain2 inh -12 and WT yeast gro inh 4.
For O=C(NCCCN1CCCC1)[C@H](CSCc1ccccc1)N1Cc2ccccc2C1=O the results were ROMK primary -1.5, Cl transport mod -0.035 and Calpain2 inh -14.
`C=CCn1c(Sc2nc(C)cs2)nc2c1c(=O)[nH]c(=O)n2C` gave Cl transport mod -0.11, Lmaj promast 1, Calpain2 inh 53* and WT yeast gro inh -10.
O=C(CCl)NC1CCCc2ccccc21 (stereo not given) was read as ROMK primary 0.048, Cl transport mod 0.09, Lmaj promast 7, Calpain2 inh 13 and WT yeast gro inh 0.

Compound activity from PubChem.
